Results published in ChEMBL document CHEMBL1961873, “Compounds: GSK PKIS; Assays: Nanosyn kinase panel” (2012).

How the values were obtained:
[1] = target: Glycogen synthase kinase-3 beta (Homo sapiens) (UniProt P49841); settings: at 1 µM;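 also: reported values are mean percent inhibition of GSK3B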
[2] = target: Homeodomain-interacting protein kinase 1 (Homo sapiens) (UniProt Q86Z02); settings: at 0.1 µM
[3] = target: Homeodomain-interacting protein kinase 1 (Homo sapiens) (UniProt Q86Z02); settings: at 1 µM
[4] = target: T1, Homeodomain-interacting protein kinase 4 (Homo sapiens) (UniProt Q8NE63); settings: at 0.1 µM
T1 sequence (whole entry): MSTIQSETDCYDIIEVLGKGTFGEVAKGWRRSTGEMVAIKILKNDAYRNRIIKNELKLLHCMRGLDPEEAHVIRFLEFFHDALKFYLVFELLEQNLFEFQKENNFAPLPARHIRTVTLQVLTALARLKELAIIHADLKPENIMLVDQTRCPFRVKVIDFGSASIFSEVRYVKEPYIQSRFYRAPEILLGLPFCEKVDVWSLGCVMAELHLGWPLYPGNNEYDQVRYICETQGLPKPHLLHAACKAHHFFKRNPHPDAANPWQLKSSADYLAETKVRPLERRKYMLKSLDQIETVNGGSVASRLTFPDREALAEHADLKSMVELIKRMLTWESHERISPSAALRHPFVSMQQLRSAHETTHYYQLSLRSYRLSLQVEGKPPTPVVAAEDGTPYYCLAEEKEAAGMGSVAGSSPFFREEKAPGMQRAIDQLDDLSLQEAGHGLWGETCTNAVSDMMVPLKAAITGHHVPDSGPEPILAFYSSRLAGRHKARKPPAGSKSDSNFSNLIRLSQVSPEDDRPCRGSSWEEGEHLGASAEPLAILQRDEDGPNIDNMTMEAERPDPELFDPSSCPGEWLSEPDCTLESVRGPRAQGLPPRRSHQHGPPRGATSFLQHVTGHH

[5] = target: T1, Homeodomain-interacting protein kinase 4 (Homo sapiens); settings: at 1 µM
[6] = target: Mitogen-activated protein kinase 9 (Homo sapiens) (UniProt P45984); settings: at 0.1 µM
[7] = target: Mitogen-activated protein kinase 9 (Homo sapiens) (UniProt P45984); settings: at 1 µM
[8] = target: Mitogen-activated protein kinase 1 (Homo sapiens) (UniProt P28482); settings: at 0.1 µM
[9] = target: Mitogen-activated protein kinase 1 (Homo sapiens) (UniProt P28482); settings: at 1 µM
[10] = target: Mitogen-activated protein kinase 3 (Homo sapiens) (UniProt P27361); settings: at 0.1 µM;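 also: each value is a mean inhibition figure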
Mitogen-activated protein kinase 3 (Homo sapiens), sequence (P27361 whole entry): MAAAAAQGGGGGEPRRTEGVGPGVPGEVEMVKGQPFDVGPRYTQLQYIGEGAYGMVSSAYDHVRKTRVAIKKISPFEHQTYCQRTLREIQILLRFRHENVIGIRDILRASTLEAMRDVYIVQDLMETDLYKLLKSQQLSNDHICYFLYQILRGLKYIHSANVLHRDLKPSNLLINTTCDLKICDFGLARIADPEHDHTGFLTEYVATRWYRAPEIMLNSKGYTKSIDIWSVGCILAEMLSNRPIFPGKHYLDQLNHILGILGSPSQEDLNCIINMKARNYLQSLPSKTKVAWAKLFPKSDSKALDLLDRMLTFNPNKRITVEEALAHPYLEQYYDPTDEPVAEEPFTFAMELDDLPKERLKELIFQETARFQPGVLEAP

Mitogen-activated protein kinase 1 (Homo sapiens), sequence (P28482 whole entry): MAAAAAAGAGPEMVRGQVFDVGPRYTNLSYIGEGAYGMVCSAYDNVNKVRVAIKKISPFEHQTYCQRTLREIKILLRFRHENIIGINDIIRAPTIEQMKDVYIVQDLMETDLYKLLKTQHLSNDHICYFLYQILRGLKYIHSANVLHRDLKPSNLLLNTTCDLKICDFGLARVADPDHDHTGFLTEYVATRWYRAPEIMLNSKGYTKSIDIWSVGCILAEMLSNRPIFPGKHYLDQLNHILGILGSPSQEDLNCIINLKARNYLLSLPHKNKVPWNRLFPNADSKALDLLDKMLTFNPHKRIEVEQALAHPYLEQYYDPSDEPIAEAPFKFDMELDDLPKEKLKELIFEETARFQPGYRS
Glycogen synthase kinase-3 beta (Homo sapiens), sequence (P49841 whole entry, looked up): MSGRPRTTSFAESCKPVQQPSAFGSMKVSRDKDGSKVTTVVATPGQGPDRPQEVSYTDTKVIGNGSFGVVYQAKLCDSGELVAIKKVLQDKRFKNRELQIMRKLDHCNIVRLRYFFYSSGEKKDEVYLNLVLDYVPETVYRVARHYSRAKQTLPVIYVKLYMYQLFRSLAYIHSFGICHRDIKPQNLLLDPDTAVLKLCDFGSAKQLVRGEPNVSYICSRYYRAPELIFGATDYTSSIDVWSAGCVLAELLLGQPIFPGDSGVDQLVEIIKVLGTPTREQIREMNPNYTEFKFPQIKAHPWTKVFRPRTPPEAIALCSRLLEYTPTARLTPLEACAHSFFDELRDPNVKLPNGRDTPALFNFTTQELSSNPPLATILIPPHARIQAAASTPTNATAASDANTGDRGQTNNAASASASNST
Homeodomain-interacting protein kinase 1 (Homo sapiens), sequence (Q86Z02 whole entry, looked up): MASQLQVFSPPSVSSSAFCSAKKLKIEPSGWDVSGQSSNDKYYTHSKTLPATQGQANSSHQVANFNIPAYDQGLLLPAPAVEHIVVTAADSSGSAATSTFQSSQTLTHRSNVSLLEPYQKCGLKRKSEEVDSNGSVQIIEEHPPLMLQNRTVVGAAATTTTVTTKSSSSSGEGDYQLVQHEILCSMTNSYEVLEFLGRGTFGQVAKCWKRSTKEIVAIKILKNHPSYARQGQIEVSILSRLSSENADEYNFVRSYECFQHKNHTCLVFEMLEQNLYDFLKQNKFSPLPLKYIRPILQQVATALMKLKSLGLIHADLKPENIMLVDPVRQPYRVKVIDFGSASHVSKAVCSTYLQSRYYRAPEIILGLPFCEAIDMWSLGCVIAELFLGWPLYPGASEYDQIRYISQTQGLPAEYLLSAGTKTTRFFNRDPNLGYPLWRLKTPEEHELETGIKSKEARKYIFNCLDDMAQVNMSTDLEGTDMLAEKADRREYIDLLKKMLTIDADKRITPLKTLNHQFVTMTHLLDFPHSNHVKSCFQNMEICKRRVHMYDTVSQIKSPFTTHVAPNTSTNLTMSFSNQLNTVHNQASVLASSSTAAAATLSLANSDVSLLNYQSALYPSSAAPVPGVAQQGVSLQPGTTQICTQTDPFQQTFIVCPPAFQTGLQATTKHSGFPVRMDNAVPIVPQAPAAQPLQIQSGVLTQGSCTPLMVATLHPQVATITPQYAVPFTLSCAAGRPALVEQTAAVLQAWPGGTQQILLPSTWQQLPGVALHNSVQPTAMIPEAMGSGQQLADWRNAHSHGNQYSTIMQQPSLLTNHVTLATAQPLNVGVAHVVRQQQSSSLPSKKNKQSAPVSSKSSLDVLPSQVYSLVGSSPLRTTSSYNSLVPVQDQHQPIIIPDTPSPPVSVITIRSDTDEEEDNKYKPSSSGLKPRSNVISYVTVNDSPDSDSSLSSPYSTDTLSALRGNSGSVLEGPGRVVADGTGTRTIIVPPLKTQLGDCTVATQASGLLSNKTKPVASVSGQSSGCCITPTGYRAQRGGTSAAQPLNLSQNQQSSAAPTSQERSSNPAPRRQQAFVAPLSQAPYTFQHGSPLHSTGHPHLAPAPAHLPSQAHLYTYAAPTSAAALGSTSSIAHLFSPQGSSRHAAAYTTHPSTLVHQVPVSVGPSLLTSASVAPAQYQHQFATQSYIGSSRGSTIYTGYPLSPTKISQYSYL
Mitogen-activated protein kinase 9 (Homo sapiens), sequence (P45984 whole entry, looked up): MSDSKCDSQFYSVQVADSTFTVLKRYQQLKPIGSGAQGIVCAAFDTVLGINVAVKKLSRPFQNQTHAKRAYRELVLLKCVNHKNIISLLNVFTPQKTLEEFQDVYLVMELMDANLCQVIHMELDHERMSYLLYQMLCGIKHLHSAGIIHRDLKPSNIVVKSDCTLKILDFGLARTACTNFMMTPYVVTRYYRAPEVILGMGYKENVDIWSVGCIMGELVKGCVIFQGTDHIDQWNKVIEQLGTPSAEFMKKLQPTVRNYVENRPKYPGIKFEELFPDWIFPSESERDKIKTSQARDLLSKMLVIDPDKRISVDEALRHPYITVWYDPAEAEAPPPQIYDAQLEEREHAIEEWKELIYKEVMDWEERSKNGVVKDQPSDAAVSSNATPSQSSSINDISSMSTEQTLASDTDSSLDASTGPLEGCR

Compound	inhibition [1]	inhibition [2]	inhibition [3]	inhibition [4]	inhibition [5]	inhibition [6]	inhibition [7]	inhibition [8]	inhibition [9]	inhibition [10]
COc1cc(C=NNc2ncnc3c2cnn3-c2ccccc2)ccc1O	78.1%	3.83%	28.3%	10.8%	39.6%	2.12%	6.67%	2.39%	2.08%	1.28%
COc1ccc(-c2ccncc2)cc1C(N)=O	4.32%	-2.78%	3.84%	0.07%	4.19%	4.22%	5.45%	5.23%	6.46%	3.61%
COc1cc(C)c(NC(=O)CN(C)C)cc1Nc1nc(Nc2cccc(F)c2C(N)=O)c2cc[nH]c2n1	0.98%	13.9%	60.6%	15.9%	63.4%	3.11%	12.6%	2.86%	4.47%	2.47%
COc1ccc(COc2ccc(Cc3cnc(N)nc3N)cc2OC)cc1	–	-1.6%	0.13%	2.52%	4.49%	0.2%	0.51%	-1.03%	-0.13%	0.6%
CCCN1CCC(Oc2cc(Nc3nc(Nc4cccc(F)c4C(N)=O)c4cc[nH]c4n3)c(OC)cc2Cl)CC1	9.38%	2.76%	18.8%	3.27%	24.8%	1.29%	2.98%	0.93%	17.9%	0.36%
CCn1c(-c2nonc2N)nc2cncc(C(=O)N3CCNCC3)c21	1.94%	-1.03%	0.35%	-0.43%	0.6%	5.31%	8.83%	8.16%	7.48%	6.65%
COC(=O)Nc1nc2cc(Oc3ccc(NC(=O)Nc4cccc(C(=O)O)c4)cc3)ccc2[nH]1	2.13%	-2.08%	0.32%	0.29%	3.06%	-0.11%	-0.13%	0.56%	0.1%	0.92%
CS(=O)(=O)CCNCc1nc(-c2ccc3ncnc(Nc4ccc(F)c(Cl)c4)c3c2)cs1	1.99%	1.07%	5.32%	3.32%	18.8%	1.61%	4.55%	4.72%	5.04%	1.63%
COc1cc2ncn(-c3cc(O[C@H](C)c4ccccc4Cl)c(C(N)=O)s3)c2cc1OC	23%	3.82%	12.1%	11.2%	30.2%	2.72%	3.88%	5.57%	4.8%	2.92%
NCc1ccc(-c2nc(-c3ccc(Cl)c(O)c3)c(-c3ccncc3)[nH]2)cc1	65.4%	0.11%	5.53%	0.99%	8.45%	4.51%	15.8%	-0.32%	0.67%	0.94%
Fc1cccc(COc2ccc(Nc3ncnc4sc(-c5cccs5)cc34)cc2Cl)c1	5.88%	-5.41%	2.04%	0.33%	1.31%	0.62%	1.01%	2.17%	1.6%	1.1%
N#Cc1c(NC(=O)c2cccc3ccccc23)sc2c1CCCC2	6.89%	-2.43%	1.91%	-1.01%	2.45%	6.07%	25.4%	2.02%	3.91%	-0.53%
NC(=O)c1cccc(Nc2nccc(Nc3cccc4[nH]ncc34)n2)c1	35%	1.13%	7.88%	3.21%	21.2%	-6.25%	4.55%	-3.75%	-0.34%	-3.05%
O=C(Nc1n[nH]c2nc(-c3ccco3)c(Br)cc12)C1CC1	–	-1.07%	3.67%	0.54%	2.1%	2.66%	3.7%	-0.07%	5.13%	5.33%
O=C1NC(=O)C(c2ccccc2Cl)=C1Nc1cccc(O)c1	–	1.81%	7.57%	0.96%	3.38%	2.21%	2.41%	2.64%	2.43%	2.98%
CN1CCC(C(=O)Nc2n[nH]c3nnc(-c4ccccc4)cc23)CC1	–	3.96%	9.2%	0.93%	4.44%	4.37%	5.52%	7.18%	5.71%	5.71%
Nc1nc(-c2ccccn2)c(-c2ccc3ncccc3n2)s1	8.29%	4.06%	10.3%	3.92%	10.1%	2.16%	2.28%	1.86%	2.54%	1.83%

Compound	inhibition [1]	inhibition [2]	inhibition [3]	inhibition [4]	inhibition [5]	inhibition [6]	inhibition [7]	inhibition [8]	inhibition [9]	inhibition [10]
O=C1NC(=O)C(N2CCc3ccccc32)=C1c1ccc(Cl)cc1	–	0.01%	1.33%	-0.41%	2.92%	3.51%	5.32%	3.12%	5.91%	5.26%
CS(=O)(=O)CCNCc1ccc(-c2ccc3ncnc(Nc4ccc(OCc5ccccc5)c(Cl)c4)c3c2)o1	3.95%	-2.41%	2.91%	4.33%	7.49%	-0.54%	1.16%	2.06%	1.18%	1.84%
COc1cc2ncn(-c3cc(OCc4ccccc4C(F)(F)F)c(C(N)=O)s3)c2cc1OC	7.21%	-1.28%	4.22%	10.1%	40.6%	1.63%	2.16%	4.18%	6.38%	5.3%
CCn1c(-c2nonc2N)nc2c(C#CC(C)(C)O)nc(OC[C@@H](N)c3ccccc3)cc21	76%	1.19%	13.3%	1.04%	8.34%	-0.01%	-0.83%	-1.1%	3.38%	-3.17%
CN(C)c1cc2c(Nc3ccc4nc(Cc5ccccc5)[nH]c4c3)ncnc2cn1	2.68%	0.23%	2.19%	2.51%	4.06%	10.2%	1.8%	4.86%	6.26%	3.48%
CCn1c(-c2nonc2N)nc2cnc(Oc3cccc(NC(=O)c4ccc(OCCN5CCOCC5)cc4)c3)cc21	53.9%	1.81%	11.5%	0.11%	10.4%	3.93%	5.85%	3.22%	4.07%	2.43%
CCn1c(-c2nonc2N)nc2ccncc21	5.32%	-3.19%	0.47%	-0.89%	-0.65%	3.39%	2.53%	13.4%	1.62%	2.94%
NS(=O)(=O)c1cccc(-c2ccc3c(NC(=O)C4CC4)n[nH]c3c2)c1	–	-0.23%	0.61%	0.1%	1.04%	-7.07%	-5.26%	-2.53%	-5.17%	0.73%
COc1cc2ncn(-c3cc(O[C@@H](C)c4ccccc4Cl)c(C(N)=O)s3)c2cc1OC	5.97%	-0.99%	4.95%	2.88%	22.1%	2.45%	8.24%	5.66%	6.55%	4.78%
[O-][S+]1CCN(Cc2ccc(-c3ccc4ncnc(Nc5ccc(OCc6ccccc6)c(F)c5)c4c3)o2)CC1	1.56%	-3.01%	2.83%	1.06%	5.51%	4.53%	4.55%	0.52%	2.92%	1.89%
COc1cc2ncn(-c3cc(OCc4ccccc4Cl)c(C(N)=O)s3)c2cc1OC	9.93%	0.06%	5.3%	7.28%	45.1%	2.23%	4.49%	0.95%	1.08%	-0.15%
CC1=C(C(=O)Nc2ccc3[nH]ncc3c2)C(c2ccc(F)cc2)NC(=O)N1 (stereo unspecified)	1.6%	-0.95%	-0.69%	-0.2%	-0.66%	1.75%	0.78%	1.62%	4.83%	2.23%
NS(=O)(=O)c1ccc(N/N=C2\C(=O)Nc3ccc(C(=O)NCCc4c[nH]cn4)cc32)cc1	86.6%	9.13%	48.9%	3.77%	20.2%	3.56%	9.28%	1.92%	17.6%	5.33%
O=C1NC(=O)C(c2ccc(Cl)cc2)=C1Nc1ccc(Cl)c(C(=O)O)c1	–	2.13%	4.29%	1.76%	1.98%	0.98%	5.72%	–	-5.59%	-1.99%
COc1ccccc1Nc1ncc(-c2ccccc2)o1	2.74%	-3.68%	0.57%	-0.52%	0.15%	4.12%	3.07%	5.93%	6.15%	4.06%
O=C1NC(=O)C(c2cccc(Cl)c2)=C1Nc1ccc(O)c(Cl)c1	–	-2.68%	1.28%	-1.68%	0.62%	3.34%	1.38%	-0.66%	1.91%	2.05%
Cc1ccc(C(=O)NC2CCCCC2)cc1-c1ccc(C(=O)NCC2CC2)cc1	0.33%	-0.44%	1.1%	1.23%	3.16%	5.74%	6.33%	3.78%	4.11%	2.55%
